Experimental data from the supplement of paper PMC10981050.
Where “and” joins values, the source holds several entries; their conditions need not be identical. Equal values may be shown once. Where a name gives a salt, the structure may show the parent alone.

Legend:
Test in all cases: cell viability relative to vehicle control; higher = less cytotoxic
Details in all cases: 10 µM
K562 = tested on: K562
Summary of the method: (§1)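 Mutant clones made by CRISPR editing and their isogenic wild-type counterparts, from four leukaemia lines, were exposed to a single 10 µM dose of each library compound for 48 h. The supernatant was then removed and CellTiter-Glo luminescence was read. Viability was reported as percent of the on-plate vehicle control.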

MARIMO = tested on: MARIMO
Summary of the method: as §1

MOLM14 = tested on: MOLM14
Summary of the method: as §1

OCI-AML2 = tested on: OCI-AML2
Summary of the method: as §1

SMILES | cell viability (K562; SRSF2 genotype: SRSF2 P95H/wt) | cell viability (K562; SRSF2 genotype: SRSF2 wt/wt) [%] | cell viability (MARIMO; SRSF2 genotype: SRSF2 P95H/wt) [%] | cell viability (MARIMO; SRSF2 genotype: SRSF2 wt/wt) [%] | cell viability (MOLM14; SRSF2 genotype: SRSF2 P95H/wt) [%] | cell viability (MOLM14; SRSF2 genotype: SRSF2 wt/wt) [%] | cell viability (OCI-AML2; SRSF2 genotype: P95H/wt) [%] | cell viability (OCI-AML2; SRSF2 genotype: wt/wt) [%]
CC(C)c1c(-c2ccccc2)nc2c(C#N)c[nH]n2c1=O | 105% and 99.3% | 108 | 103 | 93.5 | 97.8 | 98.8 | 103 | 101
CCc1c(Cl)c(O)c(Cl)c(O)c1C(=O)O[C@H]1[C@H](O)[C@H](OC)[C@H](OC/C2=C\C=C\C[C@H](O)/C(C)=C/[C@H](CC)[C@@H](O[C@@H]3OC(C)(C)[C@@H](OC(=O)C(C)C)[C@H](O)[C@@H]3O)/C(C)=C/C(C)=C/C[C@@H]([C@@H](C)O)OC2=O)O[C@@H]1C [Fidaxomicin] | 81.3% and 80.5% | 78.3 | 86.2 | 91.3 | 74.9 | 84.6 | 110 | 100
CC(C)=CCCC(C)(O)C1CCC2(C)C1C(O)CC1C3(C)CCC(OC4OC(CO)C(O)C(O)C4OC4OC(CO)C(O)C(O)C4O)C(C)(C)C3CCC12C [(20R)Ginsenoside Rg3] | 105% and 103% | 99.1 | 107 | 122 | 108 | 109 | 105 | 128
CC(C)C12CCC(C)(CC1)O2 [1,4-Cineole] | 104% and 101% | 104 | 103 | 103 | 105 | 110 | 99.4 | 97.7
C[C@]1(O)C[C@@H](c2nc(-c3ccc4ccc(-c5ccccc5)nc4c3)c3c(N)nccn32)C1 [OSI-906 (Linsitinib)] | 79.7% and 90.1% | 80.6 | 41.9 | 40.8 | 72.2 | 82.2 | 29.6 | 38.1
CC(=O)OC/C=C(\C)CCC=C(C)C [Geranyl acetate] | 102% and 95.2% | 107 | 104 | 112 | 99.2 | 111 | 97.2 | 103
O=C(Nc1ncc([N+](=O)[O-])s1)c1ccccc1O [Tizoxanide] | 82% and 82.9% | 88.8 | 90.3 | 94.2 | 96.9 | 100 | 91.2 | 96.1
CCC(CC)n1ccc2c(C(=O)NCc3c(C)cc(C)[nH]c3=O)cc(C#N)cc21 | 107% and 101% | 95.5 | 103 | 112 | 100 | 100 | 95 | 102
COc1cc(C=O)ccc1O [Vanillin] | 94.2% and 102% | 99.7 | 102 | 105 | 103 | 102 | 105 | 97.5
CS(=O)(=O)c1ccc(C(=O)Nc2ccc(Cl)c(-c3ccccn3)c2)c(Cl)c1 [Vismodegib (GDC-0449)] | 93.4% and 96.9% | 96.7 | 101 | 104 | 103 | 104 | 96 | 92.9
C[C@@H]1CC[C@@]2(NC1)O[C@H]1C[C@H]3[C@@H]4CC=C5C[C@@H](O[C@@H]6O[C@H](CO)[C@@H](O[C@@H]7O[C@@H](C)[C@H](O)[C@@H](O)[C@H]7O)[C@H](O)[C@H]6O)CC[C@]5(C)[C@H]4CC[C@]3(C)[C@H]1[C@@H]2C [Khasianine] | 104% and 102% | 103 | 102 | 104 | 104 | 102 | 104 | 107
CCNC(=O)CCC/C=C\C[C@@H]1[C@@H](/C=C/[C@@H](O)CCc2ccccc2)[C@H](O)C[C@@H]1O [Bimatoprost] | 99.5% and 99.1% | 96.8 | 95.4 | 98.3 | 98.4 | 98.3 | 105 | 98.8
COc1c(N2C[C@@H]3CCCN[C@@H]3C2)c(F)cc2c(=O)c(C(=O)O)cn(C3CC3)c12 [Moxifloxacin hydrochloride] | 104% and 99.6% | 93.3 | 101 | 105 | 92.9 | 98.5 | 90.4 | 97.2
Clc1ccc2c(c1)CCc1cccnc1C2=C1CCNCC1 [Desloratadine] | 90.9% and 102% | 93.2 | 80.7 | 83.5 | 88.8 | 94.3 | 94.8 | 81.9
O=C(/C=C/c1ccc(O[C@@H]2O[C@H](CO)[C@@H](O)[C@H](O)[C@H]2O)cc1)c1ccc(O)cc1O [Isoliquiritin] | 96.8% and 98% | 105 | 103 | 97.6 | 69.7 | 87.6 | 111 | 107
Clc1ccc(COC(Cn2ccnc2)c2ccc(Cl)cc2Cl)c(Cl)c1 (stereo not given) [Miconazole nitrate] | 68.8% and 61.8% | 67.2 | 70 | 76.1 | 57.4 | 64.3 | 66.2 | 63.4
N#CC(=C(O)c1ccc(Cl)cc1Cl)c1nc2ccccc2c(=O)[nH]1 [HPI-4 (Ciliobrevin A)] | 91.5% and 92.8% | 93.6 | 98.9 | 97 | 92.1 | 87.2 | 106 | 99.5
CC(C)N1CCN(Cc2cnc(-c3cc(-c4cccc5[nH]ccc45)cc4[nH]ncc34)o2)CC1 | 39.8% and 29.8% | 36.8 | 53.7 | 52.9 | 68.2 | 61.6 | 30.8 | 39.8
COc1cc2nc(N3CCN(C(=O)c4ccco4)CC3)nc(N)c2cc1OC [Prazosin HCl] | 99.9% and 102% | 102 | 96.8 | 103 | 101 | 97 | 102 | 95.6
COc1cc(O)c(C(=O)/C=C/c2ccccc2)c(OC)c1 [Flavokawain B] | 23.3% and 39% | 58 | 34.5 | 39 | 22.6 | 11.3 | 22.8 | 25.2

SMILES | cell viability (K562; SRSF2 genotype: SRSF2 P95H/wt) | cell viability (K562; SRSF2 genotype: SRSF2 wt/wt) [%] | cell viability (MARIMO; SRSF2 genotype: SRSF2 P95H/wt) [%] | cell viability (MARIMO; SRSF2 genotype: SRSF2 wt/wt) [%] | cell viability (MOLM14; SRSF2 genotype: SRSF2 P95H/wt) [%] | cell viability (MOLM14; SRSF2 genotype: SRSF2 wt/wt) [%] | cell viability (OCI-AML2; SRSF2 genotype: P95H/wt) [%] | cell viability (OCI-AML2; SRSF2 genotype: wt/wt) [%]
CC(C)c1c(C(=O)Nc2ccccc2)c(-c2ccccc2)c(-c2ccc(F)cc2)n1CC[C@@H](O)C[C@@H](O)CC(=O)O [Atorvastatin calcium (Lipitor)] | 67.2% and 88.5% | 56.9 | 52 | 50.4 | 67.7 | 91.5 | 41.1 | 45.6
N#Cc1ccc(C(c2ccc(C#N)cc2)n2cncn2)cc1 [Letrozole] | 95.7% and 97.2% | 91.9 | 91.9 | 94 | 96.8 | 92.3 | 87.5 | 90.1
COc1cc2c(c(OC)c1OC)-c1c(cc3c(c1OC)OCO3)C[C@H](C)[C@](C)(O)[C@H]2OC(=O)c1ccccc1 [Schisantherin A] | 102% and 111% | 97.5 | 89.3 | 102 | 100 | 102 | 106 | 102
COc1cc(N)c(Cl)cc1C(=O)NC1CCN(CCCOc2ccc(F)cc2)CC1OC (stereo not given) [Cisapride hydrate] | 93.4% and 92.3% | 95.5 | 93.3 | 105 | 99.8 | 102 | 105 | 99.8
CN(C)c1ccc2nc3c(C(=O)O)cc(=O)c(O)c-3oc2c1 [Gallocyanine] | 84.7% and 76.8% | 77.7 | 82.6 | 87.4 | 85.3 | 86.2 | 84 | 78.8
COc1cc(OC)c(NC(=O)Nc2cc(C)on2)cc1Cl | 91.9% and 83.8% | 85.7 | 86.4 | 86.6 | 61.3 | 74.5 | 73.4 | 74.3
C=CCNC(N)=S [Allylthiourea] | 98.8% and 95.9% | 107 | 108 | 112 | 101 | 104 | 99.8 | 110
c1ccc(-c2nn3c(c2-c2ccnc4cc(OCCN5CCOCC5)ccc24)CCC3)nc1 | 104% and 111% | 97.1 | 106 | 120 | 105 | 110 | 108 | 117
Cc1cn([C@H]2C[C@H](O)[C@@H](CO)O2)c(=O)[nH]c1=O [Thymidine] | 98.3% and 88% | 98.2 | 96.6 | 102 | 92.5 | 99.7 | 91.8 | 99.9
CCCC(CCC)C(=O)O[C@H]1C[C@H]2CC[C@@H](C1)[N+]2(C)C [anisotropine methylbromide] | 101% | 104 | 106 | 107 | 98 | 101 | 106 | 93.6
COc1cc(-c2oc3cc(O)cc(O)c3c(=O)c2O)ccc1O [Isorhamnetin] | 87.2% and 88.3% | 86.6 | 83.4 | 92.4 | 71.8 | 79.4 | 81.1 | 89
O=C(O)CC1CC(c2ccccc2)=NO1 (stereo not given) | 108% and 104% | 103 | 97 | 110 | 97.4 | 99.7 | 89.5 | 95.5
OC[C@H]1O[C@@H](Oc2cc(O)cc(/C=C/c3ccc(O[C@@H]4O[C@H](CO)[C@@H](O)[C@H](O)[C@H]4O)cc3O)c2)[C@H](O)[C@@H](O)[C@@H]1O [Mulberroside A] | 94.5% and 95.1% | 98.2 | 95.3 | 101 | 97.3 | 97.6 | 97.1 | 105
COc1cc(OC)c(C(=O)CCCN2CCCC2)c(OC)c1 [Buflomedil HCl] | 93.2% and 114% | 108 | 100 | 102 | 112 | 106 | 113 | 101
CCOC(=O)c1ccc(NC2CCCCC2)c(N)c1 [Ferrostatin-1 (Fer-1)] | 98.7% and 94.8% | 88.4 | 90.6 | 106 | 104 | 102 | 94.3 | 90.4
CNCC[C@@H](Oc1ccccc1C)c1ccccc1 [Atomoxetine HCl] | 111% and 112% | 108 | 100 | 94.9 | 101 | 106 | 115 | 94.6
CC(C)c1cnn2c(NCc3ccccc3)cc(NCCCCCCN)nc12 | 86.8% and 99.7% | 101 | 89.9 | 87.8 | 95.9 | 98.5 | 89.4 | 87.5
CC[C@H]1OC(=O)[C@H](C)[C@@H](O[C@H]2C[C@@](C)(OC)[C@@H](O)[C@H](C)O2)[C@H](C)[C@@H](O[C@@H]2O[C@H](C)C[C@H](N(C)C)[C@H]2O)[C@](C)(OC)C[C@@H](C)C(=O)[C@H](C)[C@@H](O)[C@]1(C)O [Clarithromycin (Biaxin, Klacid)] | 105% and 111% | 107 | 99 | 102 | 99.6 | 104 | 108 | 91.7
COc1cc2oc(-c3ccc(O)cc3)cc(=O)c2c(O)c1[C@@H]1O[C@H](CO)[C@@H](O)[C@H](O)[C@H]1O[C@@H]1O[C@H](CO)[C@@H](O)[C@H](O)[C@H]1O [Spinosin] | 106% | 104 | 106 | 101 | 106 | 104 | 99.2 | 100
Nc1ncnc2c1c(I)cn2C1OC(CO)C(O)C1O (stereo not given) [5-Iodotubercidin] | 4.74% and 10.8% | 6.66 | 12.2 | 5.58 | 0.78 | 0.42 | 2.92 | 13.1
